# Results as given in PubChem BioAssay AID687020 (Broad Institute, 2013).
# About 100 (7.1%) of roughly 1,400 compounds were called active. No rule for the calls is given here. These entries were drawn from the full list. Results with a measured potency or affinity are listed apart.
# Assay: viability loss in Vero cells – cell-based, plate reader, cherry-pick samples, cytotoxicity control, dose response (AID 687020);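 also: compounds incubated with cells for three days before luminescence read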
# Conditions: series mostly up to 19.5 µM; activity change, negative = toxicity: at the top concentration
row,SMILES,"activity change, negative = toxicity"
1,CCCNC(=O)C(Cc1ccc(I)cc1)NC(=O)c1ccc(C#N)cc1 (centres undefined),-7.83% (inactive)
2,O=C(CN1CCN(Cc2ccccc2)CC1)NNC(=O)c1ccccc1,5.73% (inactive)
3,Cc1ccnc(NC(=O)C(Cc2ccccc2)NC(=O)c2ccccc2)c1 (centres undefined),-0.022% (inactive)
4,Cc1cn([C@H]2C[C@H](O)[C@@H](CNCc3ccc4ncccc4c3)O2)c(=O)[nH]c1=O,1.96% (inactive)
5,CCOc1ccc(N(CC(=O)Nc2cccc(C)c2)S(C)(=O)=O)cc1,0.008% (inactive)
6,CCN(CC)S(=O)(=O)c1ccc(NC(=O)COC(=O)CNC(=O)C2CCCCC2)cc1,-11.8% (inactive)
7,CCCc1cc(=O)oc2c(C)c(OCC(=O)N3C[C@H]4C[C@@H](C3)c3cccc(=O)n3C4)ccc12,-1.16% (inactive)
8,Cc1c(C)c2c(OCC(=O)N3CCC(O)CC3)cc3c(c2oc1=O)CCC(C)(C)O3,-2.19% (inactive)
9,C[C@@H]1CN([C@H](C)CO)C(=O)c2cc(NC(=O)Nc3ccc(C(F)(F)F)cc3)ccc2O[C@@H]1CN(C)Cc1ccccc1,-1.61% (inactive)
10,COc1ccccc1N1CCN(C(=O)c2cc(S(=O)(=O)N3CCCCC3)ccc2C)CC1,2.93% (inactive)
11,O=C(Nc1ccn(CC(=O)N2CCN(c3ccccn3)CC2)c(=O)n1)OCc1ccccc1,0.414% (inactive)
12,CC(C)(C)OC(=O)C(Cc1ccc(OC(C)(C)C)cc1)NC(=O)CNC(=O)OCc1ccccc1 (centres undefined),7.26% (inactive)
13,Cc1cccc(NC(=O)c2cccc(S(=O)(=O)N(C)C3CCCCC3)c2)n1,-9.89% (inactive)
14,CCCC/C=C/c1cccc2nncn12,-16.7% (inactive)
15,COc1cccc(-c2nc3nc(C)cc(C)n3c2NC2CCCC2)c1,-12.2% (inactive)
16,CCC(=O)Nc1cc(C(=O)OCc2ccc(C(=O)Oc3ccccc3)cc2)ccc1C,-7.35% (inactive)
17,O=C([C@@H]1[C@@H](CO)[C@@H]2Cn3c(cccc3=O)[C@H]1N2C(=O)CC1CC1)N1CCCCC1,-1.82% (inactive)
18,CCCCNC(=O)c1onc(CS(=O)(=O)c2ccccn2)c1C(=O)NCCCC,3.17% (inactive)
19,COc1ccc([C@H]2/C=C\CN(C(=O)c3ccc(C)cc3)[C@@H](C)C(=O)N2Cc2ccc(F)cc2)cc1,-21% (inactive)
20,O=C(N[C@H](Cc1ccccc1)C(=O)NC1CCCCC1)[C@H]1O[C@@H](n2ccc(=O)[nH]c2=O)[C@H](O)[C@@H]1O,-7.41% (inactive)

row,SMILES,"activity change, negative = toxicity"
1,COC(=O)c1ccc2nc(-c3ccc(C#N)cc3)c(Cc3cccc(F)c3)n2c1,-7.15% (inactive)
2,COC(=O)c1ccc2nc(C3CCCCC3)c(Cc3ccccc3OC)n2c1,4.3% (inactive)
3,CCN1CCN(CCc2nc3cc(NC(=O)COc4ccc(Cl)cc4)ccc3n2C)CC1,7.94% (inactive)
4,CCN1C(=NCCc2c[nH]c3ccccc23)N[C@@H](c2ccccc2)[C@H](C(=O)OC)[C@H]1C,2.11% (inactive)
5,NCc1csc(NC(=O)Nc2cccc(Cl)c2)n1,-0.314% (inactive)
6,COC(=O)[C@]12CCCCC=C1N(Cc1cccc3ccccc13)C(=O)[C@H](CC(=O)N1CCOCC1)C2,-24.4% (inactive)
7,COC(=O)[C@]12CCCCC=C1N(Cc1cccc3ccccc13)C(=O)[C@H](CC(=O)NCCC(C)C)C2,-3.09% (inactive)
8,COc1ccc(S(=O)(=O)Nc2ccc3c(c2)C(=O)N([C@@H](C)CO)C[C@H](C)[C@H](CN(C)C(=O)Nc2ccc(C(F)(F)F)cc2)OCCCC[C@H](C)O3)cc1,-3.77% (inactive)
9,CC(NC(=O)CN1CCCC1)c1ccccc1 (centres undefined),-14.4% (inactive)
10,Cc1cc(C)c2[nH]c(C(=O)Nc3ccc4c(c3)OCO4)cc2c1,12.9% (inactive)
11,Cc1cccc(OCCn2c(=O)n(C)c3ccccc32)c1,0.128% (inactive)
12,Cc1c(C)c2cc(Cl)c(OCC(=O)NCCCN3CCCC3=O)cc2oc1=O,-17.8% (inactive)
13,Cc1oc2cc3oc(=O)c(CCC(=O)NCCCn4ccnc4)c(C)c3cc2c1C,-2.65% (inactive)
14,COc1ccc(CN(CCC(c2ccccc2)C2CCOC(C)(C)C2)C(C)=O)cc1 (centres undefined),-28.6% (inactive)
15,Cc1ccc(C2(C)NC(=O)N(CC(=O)Nc3ccccc3C(=O)NC3CCCC3)C2=O)cc1 (centres undefined),16.5% (inactive)
16,Cc1cccc(C(=O)NC2CCN(CC(=O)Nc3cccc(Cl)c3)CC2)c1,-13.7% (inactive)
17,O=S1(=O)CCOCCCN1Cc1ccccc1Br,-11.1% (inactive)
18,CN1C(=O)c2cc(NC(=O)Cc3cccs3)ccc2OC[C@@H]2O[C@H](CC(=O)NCC3CCCCC3)CC[C@H]21,-0.804% (inactive)
19,CC(=O)N1CC2(C1)[C@H](c1ccc(-c3ccc(C#N)cc3)cc1)[C@@H](CO)N2C(=O)C1CC1,-8.45% [at 21 µM] (inactive)
20,CCCCN1C(Nc2ccccc2)=NC[C@@H]1Cc1ccccc1,-27.3% (inactive)

row,SMILES,"activity change, negative = toxicity"
1,O=C(Nc1ccccc1)c1ccccc1CSc1ccccc1,-1.49% (inactive)
2,O=C(Cc1cccc(C(F)(F)F)c1)Nc1ccc(S(=O)(=O)N2CCCC2)cc1,-7.86% (inactive)
3,O=S(=O)(c1cccc(C(F)(F)F)c1)N1CCN(CC(O)COCc2ccccc2)CC1 (centres undefined),-21.4% (inactive)
4,CC1(C#N)c2ccccc2C(Br)=CN1C(=O)c1ccccc1 (centres undefined),-10.1% (inactive)
5,COc1ccc(NC(=O)C2CCC(CNS(=O)(=O)c3cccs3)CC2)cc1OC (centres undefined),9.24% (inactive)
6,O=C1Nc2ccccc2SC1c1ccccc1 (centres undefined),-3.58% (inactive)
7,COc1ccc(-c2nc3ccc(C)cn3c2Cc2cccc(F)c2)cc1OC,-12.7% (inactive)
8,CC(=O)Nc1cccc(C(=O)OCC(=O)Nc2ccc(Cl)cn2)c1,-16.6% (inactive)
9,CC(=O)Nc1cccc(/C(C)=N/NC(=O)c2cccc(S(=O)(=O)N3CCCC3)c2)c1,-0.142% (inactive)
10,O=C(C1CCOCC1)N1[C@H](CO)[C@@H](c2ccccc2)C12CN(Cc1cccnc1)C2,-1.45% [at 21 µM] (inactive)
11,COC(=O)Cc1ccc(OC2(C)CCN(Cc3csc4ccccc34)C2)cc1 (centres undefined),-3.5% (inactive)
12,COc1ccc(Cc2nnc(NC(=O)c3ccccc3Cl)s2)cc1OC,7.56% (inactive)
13,COC(=O)CCc1cccc(CCC(=O)OC)c1,13% (inactive)
14,C[C@@H](NC(=O)C[C@@H]1CC[C@H]2[C@@H](COC[C@H](O)CN2C(=O)Nc2ccccc2)O1)c1ccccc1,-8.89% (inactive)
15,Cc1ccc(S(=O)(=O)NC(=O)C2(C)CCN2C(=O)c2ccc(C(F)(F)F)nc2C)cc1 (centres undefined),1.35% (inactive)
16,O=S(=O)(c1cnc(Cl)c(Cl)c1)N1CCc2ccccc21,-3.26% (inactive)
17,Cc1ccc(-c2csc(NC(=O)c3ccc(S(=O)(=O)N4CCc5ccccc54)cc3)n2)cc1,-32.4% (inactive)
18,COc1ccc(CC(=O)OCC(=O)NCCNC(=O)COC(=O)Cc2ccc(OC)cc2)cc1,-7.45% (inactive)
19,COCCNC(=O)C[C@@H]1C[C@H]2c3cc(NC(=O)Nc4ccc(OC)cc4)ccc3O[C@H]2[C@@H](CO)O1,12.2% (inactive)
